PubChem BioAssay (NCI)
Compounds without any hit were thinned out: in the full panel of roughly 83,000, 20% have a hit.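 Interpretation: 100, growth as untreated; towards 0, rising growth inhibition; 0, no net growth; 0 to -100, cell death. Compounds scoring below 10 were considered active.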 The source made the active and inactive calls.

How the values were obtained:
Assay in all cases: NCI-60 one-dose screen, 48 h (100 = growth as untreated, 0 = no growth, -100 = all killed)
HCT-15 colon = conditions: 10 µM unless noted
HT29 colon = conditions: 10 µM unless noted
SNB-75 CNS = conditions: 10 µM unless noted
SNB-19 CNS = conditions: 10 µM unless noted
U251 CNS = conditions: 10 µM unless noted
PC-3 prostate = conditions: 10 µM unless noted
SK-MEL-5 melanoma = conditions: 10 µM unless noted
UACC-62 melanoma = conditions: 10 µM unless noted
LOX IMVI melanoma = conditions: 10 µM
SK-MEL-28 melanoma = conditions: 10 µM unless noted
SK-MEL-2 melanoma = conditions: 10 µM unless noted
EKVX NSCLC = conditions: 10 µM unless noted
SN12C renal = conditions: 10 µM unless noted
UO-31 renal = conditions: 10 µM unless noted
TK-10 renal = conditions: 10 µM unless noted
ACHN renal = conditions: 10 µM unless noted
CAKI-1 renal = conditions: 10 µM unless noted
A498 renal = conditions: 10 µM unless noted
MOLT-4 leukemia = conditions: 10 µM unless noted
CCRF-CEM leukemia = conditions: 10 µM unless noted

Measured: growth

COCC(N)=O
inactive: HCT-15 colon 100% | HT29 colon 102% | SNB-75 CNS 102% | SNB-19 CNS 107% | U251 CNS 104% | PC-3 prostate 94.6% | SK-MEL-5 melanoma 102% | UACC-62 melanoma 109% | LOX IMVI melanoma 99.7% | SK-MEL-28 melanoma 121% | SK-MEL-2 melanoma 95.9% | EKVX NSCLC 109% | SN12C renal 108% | UO-31 renal 85.2% | TK-10 renal 102% | ACHN renal 102% | CAKI-1 renal 104% | A498 renal 96.6% | MOLT-4 leukemia 98.5%

Cc1cc(Cl)cc(Cc2cc(Cl)cc(C)c2O)c1O
inactive: HCT-15 colon 12.4% | HT29 colon 98.1% | SNB-75 CNS 19.3% | SNB-19 CNS 17.3% | UACC-62 melanoma 16.1% | SK-MEL-28 melanoma 22.6% | EKVX NSCLC 53.9% | TK-10 renal 34.6%
active: U251 CNS 8.37% | PC-3 prostate -7.63% | SK-MEL-5 melanoma 6.88% | LOX IMVI melanoma 5.44% | SK-MEL-2 melanoma -18.1% | SN12C renal 2.59% | UO-31 renal 7.78% | ACHN renal 7.14% | CAKI-1 renal 3.84% | CCRF-CEM leukemia 5.51% | MOLT-4 leukemia -15.1%

NNc1ncnc2nc[nH]c12
active: SK-MEL-2 melanoma -7.36%
inactive: HCT-15 colon 44.1% | HT29 colon 53.7% | SNB-75 CNS 89.3% | SNB-19 CNS 96% | U251 CNS 72.2% | PC-3 prostate 63% | SK-MEL-5 melanoma 71.9% | UACC-62 melanoma 18.7% | LOX IMVI melanoma 30.9% | SK-MEL-28 melanoma 105% | EKVX NSCLC 69.7% | SN12C renal 74.6% | UO-31 renal 30.9% | TK-10 renal 67.1% | ACHN renal 41.1% | CAKI-1 renal 42.3% | CCRF-CEM leukemia 37.8% | MOLT-4 leukemia 56.2%

CCCCCCCCCCCCSC1=C(Cl)C(=O)C(OC)=C(OC)C1=O
active: SK-MEL-5 melanoma -37.6% | MOLT-4 leukemia -4.73%
inactive: HCT-15 colon 25.6% | HT29 colon 27.8% | SNB-75 CNS 44.9% | SNB-19 CNS 71.8% | U251 CNS 26% | PC-3 prostate 23.1% | UACC-62 melanoma 45.4% | LOX IMVI melanoma 11.7% | SK-MEL-28 melanoma 105% | SK-MEL-2 melanoma 39.3% | EKVX NSCLC 37.9% | SN12C renal 24.5% | UO-31 renal 32.9% | TK-10 renal 43.7% | ACHN renal 27.7% | CAKI-1 renal 70.8% | A498 renal 77.4%

OC1Cc2ccccc2C1
inactive: HCT-15 colon 93.3% | HT29 colon 100% | SNB-75 CNS 93.6% | SNB-19 CNS 100% | U251 CNS 105% | PC-3 prostate 95.4% | SK-MEL-5 melanoma 101% | UACC-62 melanoma 95.6% | LOX IMVI melanoma 93.3% | SK-MEL-28 melanoma 102% | SK-MEL-2 melanoma 107% | EKVX NSCLC 99.9% | SN12C renal 104% | UO-31 renal 97.5% | TK-10 renal 95.9% | ACHN renal 98.3% | CAKI-1 renal 103% | CCRF-CEM leukemia 98.1% | MOLT-4 leukemia 98.9%
